Experimental data taken from the supplement of paper PMC10849652.
The full data set covers some 8,800 targets. This sample favours those with a hit. About 0.5% of all pairs of compound and target were hits.

Key:
Test in all cases: log2 fold change, soluble protein after heating vs DMSO (PISA); higher = thermal stabilisation; K562 lysate, 10 uM; active = over 0.2 and 3.5 SD of the protein, either way, in both replicates (recomputed)
nilotinib = compound: Cc1cn(-c2cc(NC(=O)c3ccc(C)c(Nc4nccc(-c5cccnc5)n4)c3)cc(C(F)(F)F)c2)cn1 [nilotinib]
Method in brief: (§1)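 Values give the log-two fold change in thermal stability against solvent controls, from duplicates. Crude K562 extract at 1 mg/mL protein, made by dounce homogenisation in PBS pH 7.4 with 1 mM MgCl2, was treated with 10 μM compound for 30 min. After 3 min heating across 48°C-58°C, aliquots were pooled, adjusted to 0.5% NP-40 at 4°C and centrifuged at 21,000xg for 90 min. The supernatant was measured by TMTpro 16plex LC-MS/MS with channel sums equalised.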

[1] = compound: Cc1nc(Nc2n[nH]c3c2CN(C(=O)N[C@H](CN(C)C)c2ccccc2)C3(C)C)c2sccc2n1
Method in brief: as §1

dasatinib = compound: Cc1nc(Nc2ncc(C(=O)Nc3c(C)cccc3Cl)s2)cc(N2CCN(CCO)CC2)n1 [dasatinib]
Method in brief: as §1

[2] = compound: Cc1ncc(-c2ccnc(Nc3ccc(S(C)(=O)=O)cc3)n2)n1C(C)C
Method in brief: as §1

[3] = compound: Cn1cc(-c2ccc3c(c2)CCN3C(=O)Cc2cccc(C(F)(F)F)c2)c2c(N)ncnc21
Method in brief: as §1

quisinostat = compound: Cn1cc(CNCC2CCN(c3ncc(C(=O)NO)cn3)CC2)c2ccccc21 [quisinostat]
Method in brief: as §1

tipifarnib = compound: Cn1cncc1[C@@](N)(c1ccc(Cl)cc1)c1ccc2c(c1)c(-c1cccc(Cl)c1)cc(=O)n2C [tipifarnib]
Method in brief: as §1

[4] = compound: NC(=O)Nc1cc(-c2cccc(F)c2)sc1C(=O)N[C@H]1CCCNC1
Method in brief: as §1

[5] = compound: NC(=O)c1cnc(N[C@@H]2CCCC[C@@H]2N)nc1Nc1cccc(-n2nccn2)c1
Method in brief: as §1

[6] = compound: NC1(c2ccc(-c3nc4ccn5c(=O)[nH]nc5c4cc3-c3ccccc3)cc2)CCC1
Method in brief: as §1

[7] = compound: NCC(=O)Nc1ccc(-n2nc(C(F)(F)F)cc2-c2ccc3c(ccc4ccccc43)c2)cc1
Method in brief: as §1

vorinostat = compound: O=C(CCCCCCC(=O)Nc1ccccc1)NO [vorinostat]
Method in brief: as §1

silmitasertib = compound: O=C(O)c1ccc2c(c1)nc(Nc1cccc(Cl)c1)c1ccncc12 [silmitasertib]
Method in brief: as §1

[8] = compound: O=C1NC(=O)C(c2cnc3ccccn23)=C1c1cn2c3c(cc(F)cc13)CN(C(=O)N1CCCCC1)CC2
Method in brief: as §1

entospletinib = compound: c1cn2cc(-c3ccc4cn[nH]c4c3)nc(Nc3ccc(N4CCOCC4)cc3)c2n1 [entospletinib]
Method in brief: as §1

Measured: log2 fold change

MRPS12 (UniProt O15235)
inactive: nilotinib -0.026 | [1] 0.061 | dasatinib -0.104 | [2] -0.041 | [3] -0.007 | quisinostat -0.051 | tipifarnib -0.012 | [4] 0.01 | [5] 0.018 | [6] 0.063 | [7] -0.005 | silmitasertib -0.011 | [8] -0.013 | entospletinib -0.046
active: vorinostat -0.35

NUP160 (UniProt Q12769)
active: vorinostat -0.291
inactive: nilotinib 0.014 | [1] -0.025 | dasatinib -0.092 | [2] -0.032 | [3] 0.021 | quisinostat -0.032 | tipifarnib -0.031 | [4] 0.009 | [5] 0.002 | [6] -0.018 | [7] -0.036 | silmitasertib 0.082 | [8] 0.022 | entospletinib 0.009

NOB1 (UniProt Q9ULX3)
UniProt Q9ULX3, sequence (Q9ULX3 whole entry, looked up): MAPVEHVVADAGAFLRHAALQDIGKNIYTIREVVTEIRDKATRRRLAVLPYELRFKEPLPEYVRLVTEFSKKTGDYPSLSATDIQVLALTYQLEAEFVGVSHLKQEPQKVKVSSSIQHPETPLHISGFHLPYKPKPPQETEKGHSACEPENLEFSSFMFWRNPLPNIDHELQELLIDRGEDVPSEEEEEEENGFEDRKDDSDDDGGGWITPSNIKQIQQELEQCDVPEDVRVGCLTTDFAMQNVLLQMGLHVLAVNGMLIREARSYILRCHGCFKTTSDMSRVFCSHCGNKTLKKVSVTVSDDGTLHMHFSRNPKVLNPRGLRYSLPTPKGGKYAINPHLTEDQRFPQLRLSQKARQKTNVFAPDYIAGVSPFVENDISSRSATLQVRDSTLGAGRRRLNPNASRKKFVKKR
inactive: nilotinib 0.018 | [1] -0.026 | dasatinib 0.004 | [2] -0.066 | [3] 0.044 | quisinostat 0.041 | tipifarnib 0 | [4] 0.043 | [5] -0.018 | [6] 0.058 | [7] 0.017 | vorinostat -0.128 | silmitasertib 0.048 | [8] -0.024 | entospletinib 0.024

MYD88 isoform 6 (UniProt Q99836)
UniProt Q99836, sequence (Q99836 whole entry, looked up): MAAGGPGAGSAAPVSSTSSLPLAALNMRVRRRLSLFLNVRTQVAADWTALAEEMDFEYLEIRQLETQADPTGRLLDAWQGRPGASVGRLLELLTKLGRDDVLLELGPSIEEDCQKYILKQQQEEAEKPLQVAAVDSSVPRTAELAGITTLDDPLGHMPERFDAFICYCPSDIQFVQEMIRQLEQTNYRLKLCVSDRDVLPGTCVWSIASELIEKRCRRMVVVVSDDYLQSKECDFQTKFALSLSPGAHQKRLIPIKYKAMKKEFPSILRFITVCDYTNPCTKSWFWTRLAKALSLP
inactive: nilotinib -0.003 | [1] 0.001 | dasatinib -0.021 | [2] -0.027 | [3] 0.024 | quisinostat -0.033 | tipifarnib 0.004 | [4] 0 | [5] 0.03 | [6] 0.054 | [7] -0.005 | silmitasertib 0.023 | [8] -0.05 | entospletinib 0.033
active: vorinostat -0.366

ORC2 (UniProt Q13416)
UniProt Q13416, sequence (Q13416 whole entry, looked up): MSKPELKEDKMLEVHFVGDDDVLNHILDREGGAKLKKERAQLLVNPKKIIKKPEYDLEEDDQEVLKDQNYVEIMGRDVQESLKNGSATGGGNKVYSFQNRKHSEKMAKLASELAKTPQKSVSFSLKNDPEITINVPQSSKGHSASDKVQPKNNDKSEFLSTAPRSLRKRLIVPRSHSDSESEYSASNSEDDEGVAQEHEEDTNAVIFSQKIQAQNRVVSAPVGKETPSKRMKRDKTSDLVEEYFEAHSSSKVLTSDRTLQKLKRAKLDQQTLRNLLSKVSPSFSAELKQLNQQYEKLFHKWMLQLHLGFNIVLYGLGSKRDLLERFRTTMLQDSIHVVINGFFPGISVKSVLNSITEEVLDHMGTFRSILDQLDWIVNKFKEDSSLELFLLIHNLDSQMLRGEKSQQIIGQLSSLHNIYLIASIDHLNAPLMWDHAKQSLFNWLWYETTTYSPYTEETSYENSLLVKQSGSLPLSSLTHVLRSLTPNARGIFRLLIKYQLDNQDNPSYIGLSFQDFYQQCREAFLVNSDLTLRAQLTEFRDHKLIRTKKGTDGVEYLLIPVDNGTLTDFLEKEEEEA
inactive: nilotinib 0 | [1] 0.009 | dasatinib -0.036 | [2] -0.014 | [3] -0.004 | quisinostat -0.016 | tipifarnib 0.004 | [4] 0.095 | [5] -0.004 | [6] -0.029 | [7] 0 | silmitasertib 0.007 | [8] 0.049 | entospletinib 0.021
active: vorinostat -0.285

NOC2L (UniProt Q9Y3T9)
inactive: nilotinib 0.027 | [1] 0.022 | dasatinib -0.03 | [2] -0.046 | [3] -0.052 | quisinostat -0.082 | tipifarnib -0.087 | [4] 0.058 | [5] 0.014 | [6] -0.019 | [7] -0.055 | vorinostat -0.126 | silmitasertib 0.031 | [8] 0.009 | entospletinib 0.028

NDC1 (UniProt Q9BTX1)
inactive: nilotinib -0.019 | [1] -0.006 | dasatinib -0.071 | [2] -0.018 | [3] 0.052 | quisinostat -0.03 | tipifarnib 0.009 | [4] 0 | [5] -0.01 | [6] -0.028 | [7] 0.013 | vorinostat -0.134 | silmitasertib -0.016 | [8] -0.012 | entospletinib -0.016

NQO1 (UniProt P15559)
UniProt P15559, sequence (P15559 whole entry, looked up): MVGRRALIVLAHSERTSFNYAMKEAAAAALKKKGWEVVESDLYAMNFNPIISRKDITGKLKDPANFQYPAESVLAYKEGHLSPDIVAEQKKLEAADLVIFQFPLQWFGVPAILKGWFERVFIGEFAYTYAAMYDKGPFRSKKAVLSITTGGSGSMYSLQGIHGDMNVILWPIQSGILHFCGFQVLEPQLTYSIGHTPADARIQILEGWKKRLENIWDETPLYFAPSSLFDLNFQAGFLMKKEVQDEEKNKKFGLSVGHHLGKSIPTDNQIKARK
inactive: nilotinib 0.051 | [1] -0.031 | dasatinib 0.244 | [2] 0.022 | [3] -0.104 | quisinostat 0.021 | tipifarnib 0.042 | [4] 0.042 | [5] -0.027 | [6] 0.056 | [7] 0.008 | vorinostat -0.132 | silmitasertib 0.038 | [8] 0.023 | entospletinib -0.027

NFAT5 isoform 5 (UniProt O94916)
inactive: nilotinib -0.012 | [1] -0.07 | dasatinib 0.008 | [2] 0.046 | [3] -0.014 | quisinostat -0.172 | tipifarnib -0.032 | [4] 0.031 | [5] 0.018 | [6] 0.039 | [7] 0.033 | vorinostat -0.026 | silmitasertib 0.037 | [8] 0.016 | entospletinib -0.061

NUP188 (UniProt Q5SRE5)
active: vorinostat -0.36
inactive: nilotinib 0.025 | [1] -0.003 | dasatinib -0.074 | [2] -0.002 | [3] 0.055 | quisinostat -0.024 | tipifarnib -0.047 | [4] 0.043 | [5] 0.03 | [6] 0.009 | [7] -0.002 | silmitasertib 0.073 | [8] -0.009 | entospletinib -0.003

NLRP2 (UniProt Q9NX02)
UniProt Q9NX02, sequence (Q9NX02 whole entry, looked up): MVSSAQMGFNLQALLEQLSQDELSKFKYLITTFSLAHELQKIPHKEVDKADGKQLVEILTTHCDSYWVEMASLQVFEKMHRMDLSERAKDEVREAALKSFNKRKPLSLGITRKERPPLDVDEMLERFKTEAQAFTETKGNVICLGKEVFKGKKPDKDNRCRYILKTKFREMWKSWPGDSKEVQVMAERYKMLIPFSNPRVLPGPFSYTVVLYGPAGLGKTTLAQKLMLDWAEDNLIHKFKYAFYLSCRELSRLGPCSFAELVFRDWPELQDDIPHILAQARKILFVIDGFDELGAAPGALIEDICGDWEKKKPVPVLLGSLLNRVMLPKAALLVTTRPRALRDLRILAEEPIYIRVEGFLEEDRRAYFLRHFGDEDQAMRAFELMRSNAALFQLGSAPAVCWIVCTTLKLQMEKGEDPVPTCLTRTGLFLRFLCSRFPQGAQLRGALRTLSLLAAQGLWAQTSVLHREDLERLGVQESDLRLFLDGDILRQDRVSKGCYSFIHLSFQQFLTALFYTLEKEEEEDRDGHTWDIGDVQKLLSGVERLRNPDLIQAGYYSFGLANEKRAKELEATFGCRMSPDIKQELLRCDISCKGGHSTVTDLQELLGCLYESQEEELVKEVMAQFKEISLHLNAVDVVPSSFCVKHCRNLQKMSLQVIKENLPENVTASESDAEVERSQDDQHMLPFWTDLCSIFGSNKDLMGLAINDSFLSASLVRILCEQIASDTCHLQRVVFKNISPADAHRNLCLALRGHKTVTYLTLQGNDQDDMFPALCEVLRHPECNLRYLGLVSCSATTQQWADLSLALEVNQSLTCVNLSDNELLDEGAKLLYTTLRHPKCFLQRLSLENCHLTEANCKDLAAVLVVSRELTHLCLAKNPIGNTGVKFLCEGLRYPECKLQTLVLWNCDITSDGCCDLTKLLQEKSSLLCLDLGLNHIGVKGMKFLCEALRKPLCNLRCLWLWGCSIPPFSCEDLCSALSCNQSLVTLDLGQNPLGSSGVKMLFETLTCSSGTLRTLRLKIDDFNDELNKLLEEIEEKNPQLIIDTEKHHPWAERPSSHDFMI
active: vorinostat -0.528
inactive: nilotinib -0.002 | [1] 0.013 | dasatinib -0.019 | [2] 0.007 | [3] 0.032 | quisinostat -0.031 | tipifarnib -0.008 | [4] 0.013 | [5] 0.003 | [6] 0.026 | [7] -0.031 | silmitasertib 0.062 | [8] -0.015 | entospletinib 0.011

NADK2 (UniProt Q4G0N4)
inactive: nilotinib 0.022 | [1] 0.002 | dasatinib -0.016 | [2] -0.008 | [3] -0.022 | quisinostat 0.017 | tipifarnib 0.008 | [4] -0.032 | [5] 0.029 | [6] 0.03 | [7] -0.002 | vorinostat -0.106 | silmitasertib 0.044 | [8] 0.003 | entospletinib -0.001

NIFK (UniProt Q9BYG3)
inactive: nilotinib 0.033 | [1] -0.003 | dasatinib -0.012 | [2] 0.035 | [3] -0.01 | quisinostat -0.042 | tipifarnib 0.002 | [4] 0.037 | [5] -0.016 | [6] -0.038 | [7] 0.063 | vorinostat 0.063 | silmitasertib -0.001 | [8] 0.047 | entospletinib 0.044

MTA1 (UniProt Q13330)
UniProt Q13330, sequence (Q13330 whole entry, looked up): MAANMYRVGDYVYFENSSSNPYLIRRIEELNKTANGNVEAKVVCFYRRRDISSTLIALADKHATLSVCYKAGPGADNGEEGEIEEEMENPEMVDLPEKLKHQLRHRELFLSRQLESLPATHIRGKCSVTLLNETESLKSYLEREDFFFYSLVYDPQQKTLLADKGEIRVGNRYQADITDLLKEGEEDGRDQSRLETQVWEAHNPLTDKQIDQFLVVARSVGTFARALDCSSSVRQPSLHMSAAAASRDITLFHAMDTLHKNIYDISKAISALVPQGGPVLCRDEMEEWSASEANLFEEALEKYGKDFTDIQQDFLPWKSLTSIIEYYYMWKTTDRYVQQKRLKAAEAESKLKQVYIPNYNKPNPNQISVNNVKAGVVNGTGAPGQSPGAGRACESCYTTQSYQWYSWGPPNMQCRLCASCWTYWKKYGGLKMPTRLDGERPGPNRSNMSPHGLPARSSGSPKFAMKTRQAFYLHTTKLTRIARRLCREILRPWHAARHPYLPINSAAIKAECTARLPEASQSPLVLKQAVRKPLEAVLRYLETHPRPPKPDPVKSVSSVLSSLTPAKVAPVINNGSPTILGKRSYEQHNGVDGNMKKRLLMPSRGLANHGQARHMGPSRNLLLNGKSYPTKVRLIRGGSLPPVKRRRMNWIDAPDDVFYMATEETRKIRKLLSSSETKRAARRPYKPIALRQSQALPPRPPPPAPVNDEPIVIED
active: vorinostat -0.212
inactive: nilotinib 0.042 | [1] 0.01 | dasatinib -0.023 | [2] 0.033 | [3] 0.005 | quisinostat -0.089 | tipifarnib -0.03 | [4] 0.052 | [5] -0.033 | [6] -0.004 | [7] -0.005 | silmitasertib -0.037 | [8] 0.016 | entospletinib -0.036

PANK4 (UniProt Q9NVE7)
active: vorinostat -0.423
inactive: nilotinib 0.028 | [1] -0.006 | dasatinib -0.086 | [2] -0.006 | [3] 0.003 | quisinostat -0.054 | tipifarnib 0.009 | [4] 0.038 | [5] -0.003 | [6] -0.045 | [7] 0.012 | silmitasertib -0.03 | [8] 0.055 | entospletinib 0.035

OGFOD2 (UniProt Q6N063)
UniProt Q6N063, sequence (Q6N063 whole entry, looked up): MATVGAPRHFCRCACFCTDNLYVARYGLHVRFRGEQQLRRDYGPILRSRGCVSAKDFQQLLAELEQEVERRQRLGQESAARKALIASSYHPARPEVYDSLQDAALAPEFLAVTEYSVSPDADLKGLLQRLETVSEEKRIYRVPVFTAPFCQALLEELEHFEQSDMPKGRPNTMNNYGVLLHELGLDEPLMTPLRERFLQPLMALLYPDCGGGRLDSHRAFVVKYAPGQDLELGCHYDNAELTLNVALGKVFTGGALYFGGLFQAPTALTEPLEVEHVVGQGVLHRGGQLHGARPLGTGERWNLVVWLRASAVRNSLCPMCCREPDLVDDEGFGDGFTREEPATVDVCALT
inactive: nilotinib -0.002 | [1] 0.005 | dasatinib 0.006 | [2] 0.063 | [3] 0.048 | quisinostat 0.031 | tipifarnib 0.026 | [4] 0.049 | [5] -0.017 | [6] 0.049 | [7] 0.023 | vorinostat -0.075 | silmitasertib 0.038 | [8] 0.022 | entospletinib -0.001

NUDT4 (UniProt Q9NZJ9)
UniProt Q9NZJ9, sequence (Q9NZJ9 whole entry, looked up): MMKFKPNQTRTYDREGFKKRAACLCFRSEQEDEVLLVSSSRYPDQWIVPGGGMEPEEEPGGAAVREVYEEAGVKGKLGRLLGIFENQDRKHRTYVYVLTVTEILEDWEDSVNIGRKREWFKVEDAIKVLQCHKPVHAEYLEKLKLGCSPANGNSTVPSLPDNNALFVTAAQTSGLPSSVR
inactive: nilotinib 0.115 | [1] -0.03 | dasatinib 0.038 | [2] -0.002 | [3] 0.006 | quisinostat 0.129 | tipifarnib 0.11 | [4] 0.018 | [5] -0.059 | [6] 0.022 | [7] -0.144 | vorinostat -0.162 | silmitasertib 0.028 | [8] 0.03 | entospletinib -0.01

NUF2 (UniProt Q9BZD4)
UniProt Q9BZD4, sequence (Q9BZD4 whole entry, looked up): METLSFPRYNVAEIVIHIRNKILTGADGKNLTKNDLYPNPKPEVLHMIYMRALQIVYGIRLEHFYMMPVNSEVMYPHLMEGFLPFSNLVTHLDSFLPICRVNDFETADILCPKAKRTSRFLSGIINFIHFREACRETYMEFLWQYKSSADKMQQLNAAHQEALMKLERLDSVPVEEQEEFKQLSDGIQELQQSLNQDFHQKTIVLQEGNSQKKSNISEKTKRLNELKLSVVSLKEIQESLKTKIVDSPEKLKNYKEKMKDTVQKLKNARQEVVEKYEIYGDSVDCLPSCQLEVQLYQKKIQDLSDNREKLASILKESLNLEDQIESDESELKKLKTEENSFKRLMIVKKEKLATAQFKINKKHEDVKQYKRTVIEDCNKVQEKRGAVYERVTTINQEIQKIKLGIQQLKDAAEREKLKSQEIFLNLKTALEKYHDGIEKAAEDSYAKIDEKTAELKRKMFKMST
active: vorinostat -0.242
inactive: nilotinib -0.011 | [1] 0.002 | dasatinib -0.044 | [2] -0.005 | [3] 0.017 | quisinostat -0.012 | tipifarnib 0.003 | [4] 0.061 | [5] 0.013 | [6] -0.014 | [7] 0.005 | silmitasertib 0.017 | [8] 0.008 | entospletinib 0.016

OARD1 (UniProt Q9Y530)
UniProt Q9Y530, sequence (Q9Y530 whole entry, looked up): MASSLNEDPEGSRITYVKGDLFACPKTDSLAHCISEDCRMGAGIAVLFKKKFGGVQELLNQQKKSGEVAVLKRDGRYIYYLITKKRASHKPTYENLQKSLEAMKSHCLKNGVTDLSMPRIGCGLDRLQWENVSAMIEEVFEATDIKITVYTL
inactive: nilotinib 0.015 | [1] 0.016 | dasatinib -0.031 | [2] 0.005 | [3] 0.071 | quisinostat -0.004 | tipifarnib -0.014 | [4] 0.036 | [5] -0.009 | [6] -0.006 | [7] -0.021 | silmitasertib 0.051 | [8] 0.02 | entospletinib 0.024
active: vorinostat -0.456

PANK1 (UniProt Q8TE04)
inactive: nilotinib -0.005 | [1] 0.014 | dasatinib -0.028 | [2] -0.05 | [3] 0.053 | quisinostat -0.039 | tipifarnib 0.079 | [4] 0.062 | [5] -0.007 | [6] 0.062 | [7] 0.01 | vorinostat -0.084 | silmitasertib 0.004 | [8] -0.039 | entospletinib 0.08

ORC5 (UniProt O43913)
UniProt O43913, sequence (O43913 whole entry, looked up): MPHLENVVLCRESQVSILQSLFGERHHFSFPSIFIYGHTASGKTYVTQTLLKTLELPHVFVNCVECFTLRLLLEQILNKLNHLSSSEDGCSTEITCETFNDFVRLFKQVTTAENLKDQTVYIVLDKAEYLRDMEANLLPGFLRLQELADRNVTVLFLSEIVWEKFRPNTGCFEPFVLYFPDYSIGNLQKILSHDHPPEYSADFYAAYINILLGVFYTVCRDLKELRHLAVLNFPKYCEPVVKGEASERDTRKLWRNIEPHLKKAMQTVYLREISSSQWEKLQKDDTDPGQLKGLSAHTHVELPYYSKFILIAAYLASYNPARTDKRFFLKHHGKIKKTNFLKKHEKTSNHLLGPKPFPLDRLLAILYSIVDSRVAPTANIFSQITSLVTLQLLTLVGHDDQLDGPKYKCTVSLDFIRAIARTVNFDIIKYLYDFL
inactive: nilotinib -0.043 | [1] -0.004 | dasatinib -0.047 | [2] 0.019 | [3] 0.098 | quisinostat -0.107 | tipifarnib -0.004 | [4] 0.098 | [5] 0.047 | [6] -0.073 | [7] 0.023 | silmitasertib 0.072 | [8] 0.011 | entospletinib 0.066
active: vorinostat -0.377
